# Source: PubChem BioAssay (NCATS)
# Records with an inconclusive call do not appear. Where a call stands in place of a potency, no number is given. Values without a mark were called inactive. The source made the active and inactive calls. Calls come from the whole dose curve; as a rule, active = well fitted curve in the direction sought with a large enough effect; inconclusive = small, poorly fitted or top-dose-only effect, or another doubt; inactive = no such curve, though single readings can be large; an effect the other way counts as inactive or inconclusive.
# Key:
# [1] = target: Rap guanine nucleotide exchange factor 3 (Homo sapiens) (UniProt O95398); experiment: Confirmatory qHTS for antagonist of cAMP-regulated guanine nucleotide exchange factor 3 (EPAC1) (AID 1645880); conditions: EPAC1 Rap1B-BODIPY-GDP exchange, fluorescence; activity, negative = inhibition: at 115 µM (top of the series); note: nearly all actives have a fitted effect of over 55% in size; note: potency is the fitted concentration of half-maximal effect
# Rap guanine nucleotide exchange factor 3 (Homo sapiens), sequence (O95398 whole entry, looked up): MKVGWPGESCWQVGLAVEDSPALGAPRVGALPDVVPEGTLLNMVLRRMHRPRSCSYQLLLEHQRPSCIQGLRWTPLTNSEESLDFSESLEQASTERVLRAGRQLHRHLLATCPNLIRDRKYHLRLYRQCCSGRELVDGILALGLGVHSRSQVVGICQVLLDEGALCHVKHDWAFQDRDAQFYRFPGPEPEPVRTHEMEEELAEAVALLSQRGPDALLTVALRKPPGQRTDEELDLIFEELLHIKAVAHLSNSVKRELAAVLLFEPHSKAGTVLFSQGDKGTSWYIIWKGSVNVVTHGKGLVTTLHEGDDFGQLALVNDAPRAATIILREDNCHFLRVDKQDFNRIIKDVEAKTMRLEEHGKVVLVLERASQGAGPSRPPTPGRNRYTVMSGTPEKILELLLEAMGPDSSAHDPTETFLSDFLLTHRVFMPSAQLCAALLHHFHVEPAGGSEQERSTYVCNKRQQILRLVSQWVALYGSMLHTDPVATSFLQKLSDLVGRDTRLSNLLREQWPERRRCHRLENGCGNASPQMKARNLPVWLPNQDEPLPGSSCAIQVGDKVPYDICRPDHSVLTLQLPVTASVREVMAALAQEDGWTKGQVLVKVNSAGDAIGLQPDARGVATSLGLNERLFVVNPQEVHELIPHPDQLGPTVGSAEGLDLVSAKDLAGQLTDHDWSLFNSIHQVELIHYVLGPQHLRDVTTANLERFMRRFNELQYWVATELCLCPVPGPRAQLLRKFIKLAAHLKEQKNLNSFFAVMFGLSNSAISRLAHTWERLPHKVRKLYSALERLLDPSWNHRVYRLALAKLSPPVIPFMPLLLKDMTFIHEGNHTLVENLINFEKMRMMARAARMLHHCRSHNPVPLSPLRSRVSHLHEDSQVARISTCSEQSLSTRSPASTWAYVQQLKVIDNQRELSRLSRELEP
# In short: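 Released BODIPY-GDP fluoresces less than Rap1-bound BODIPY-GDP; the signal is followed at 480/540 nm at 5-min intervals over 30 min, after 5 min at room temperature. Reactions contain 100 nM EPAC1, 250 nM RAP1B-BODIPY-GDP and 50 uM GDP; results are normalized to ATA and DMSO.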
# [2] = target: Rap guanine nucleotide exchange factor 4 (Homo sapiens) (UniProt Q8WZA2); experiment: Confirmatory qHTS for agonist of cAMP-regulated guanine nucleotide exchange factor 4 (EPAC2) (AID 1645884);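 note: nucleotide exchange releases bodipy-GDP from Rap1 and this lowers its fluorescence; nearly all actives have a fitted effect of over 65% in size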; note: potency is the fitted concentration of half-maximal effect
# Rap guanine nucleotide exchange factor 4 (Homo sapiens), sequence (Q8WZA2 whole entry, looked up): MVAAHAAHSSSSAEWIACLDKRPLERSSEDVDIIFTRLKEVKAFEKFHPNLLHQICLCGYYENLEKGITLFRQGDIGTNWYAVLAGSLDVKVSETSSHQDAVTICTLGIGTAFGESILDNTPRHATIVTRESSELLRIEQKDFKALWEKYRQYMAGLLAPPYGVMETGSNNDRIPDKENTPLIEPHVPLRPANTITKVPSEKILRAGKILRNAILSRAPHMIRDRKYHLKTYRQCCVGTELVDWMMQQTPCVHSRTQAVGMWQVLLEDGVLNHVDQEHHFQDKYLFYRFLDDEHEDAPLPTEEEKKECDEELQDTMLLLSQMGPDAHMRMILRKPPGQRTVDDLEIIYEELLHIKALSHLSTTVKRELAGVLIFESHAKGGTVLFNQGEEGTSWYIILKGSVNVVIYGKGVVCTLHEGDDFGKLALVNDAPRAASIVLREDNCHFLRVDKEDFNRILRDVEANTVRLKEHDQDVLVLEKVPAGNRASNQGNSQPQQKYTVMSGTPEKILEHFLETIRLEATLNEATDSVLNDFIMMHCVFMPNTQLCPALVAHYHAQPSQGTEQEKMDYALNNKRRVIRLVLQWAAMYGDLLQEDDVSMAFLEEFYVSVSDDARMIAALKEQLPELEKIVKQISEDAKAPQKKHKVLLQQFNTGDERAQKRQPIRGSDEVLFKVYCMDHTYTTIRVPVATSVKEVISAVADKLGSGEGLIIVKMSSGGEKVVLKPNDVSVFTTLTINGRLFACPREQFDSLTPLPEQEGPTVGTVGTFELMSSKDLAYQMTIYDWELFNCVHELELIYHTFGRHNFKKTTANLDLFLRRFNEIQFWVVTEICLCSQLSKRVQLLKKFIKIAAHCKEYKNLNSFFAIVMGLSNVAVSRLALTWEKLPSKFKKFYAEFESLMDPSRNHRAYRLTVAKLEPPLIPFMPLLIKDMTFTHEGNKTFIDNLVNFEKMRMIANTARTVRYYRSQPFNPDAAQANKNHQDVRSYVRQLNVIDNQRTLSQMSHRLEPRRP
# [3] = target: Rap guanine nucleotide exchange factor 4 (Homo sapiens) (UniProt Q8WZA2); experiment: Confirmatory qHTS for antagonist of cAMP-regulated guanine nucleotide exchange factor 4 (EPAC2) (AID 1645885); note: nearly all actives have a fitted effect of over 25% in size; note: potency is the fitted concentration of half-maximal effect
# [4] = target: Rap guanine nucleotide exchange factor 3 (Homo sapiens) (UniProt O95398); experiment: Counterscreen qHTS for antagonist of cAMP-regulated guanine nucleotide exchange factor 3 (EPAC1) (AID 1645888)
# In short: (§1)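 Rap1B–BODIPY-GDP (250 nM) with 50 uM GDP; compounds pin-transferred to 9.74 nM–152 uM final (activator) or from 7.32 nM upwards (inhibitor). Fluorescence Ex/Em 480/540 nm read at 5 and 30 min, then after adding cAMP or buffer, at room temperature.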
# [5] = target: Rap guanine nucleotide exchange factor 3 (Homo sapiens) (UniProt O95398); experiment: Confirmatory qHTS for agonist of cAMP-regulated guanine nucleotide exchange factor 3 (EPAC1) (AID 1645881);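 note: EPAC1 catalysed release of BODIPY-GDP from Rap1B seen as fluorescence loss; nearly all actives have a fitted effect of over 75% in size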
# [6] = target: Rap guanine nucleotide exchange factor 3 (Homo sapiens) (UniProt O95398); experiment: Counterscreen qHTS for agonist of cAMP-regulated guanine nucleotide exchange factor 3 (EPAC1) (AID 1645889); note: nearly all actives have a fitted effect of over 40% in size
# In short: as §1
structure (smiles),measurement,setting,value
CCOc1ccc(NC(=O)/C(C#N)=C/c2ccc(N3CCCC3)c(C)c2)cc1,Potency,[1],inactive
same,activation,[2],"3.1% [at 17.1 µM, percent relative to cAMP agonist control]"
same,Potency,[3],inactive
O=S1(=O)NC(c2ccccc2)CC(CC2CCCCC2)O1 (stereo not drawn),Potency,[1],inactive
same,activation,[2],"26.6% [at 17.1 µM, percent relative to cAMP agonist control]"
same,Potency,[3],inactive
same,"activity change, negative = inhibition",[4],-0.437% [at 30.8 µM]
COC(=O)CC(NC(=S)NC(=O)c1ccccc1)c1ccc(Br)cc1 (stereo not drawn),Potency,[1],inactive
same,Potency,[2],inactive
same,Potency,[3],inactive
same,Potency,[4],inactive
COc1ccc2noc3c2c1C(=O)c1ccccc1-3,Potency,[1],inactive
same,Potency,[2],112 µM (active)
same,Potency,[3],inactive
COC(=O)C1=CN(C(C)c2ccccc2)C=C(C(=O)OC)C1c1cc(OC)c(OC)c(OC)c1 (stereo not drawn),Potency,[1],inactive
same,Potency,[2],inactive
same,Potency,[3],26.9 µM (active)
same,Potency,[4],inactive
CCOC(=O)/C(C#N)=C/c1ccc(N2CCN(Cc3ccccc3)CC2)cc1,Potency,[1],inactive
same,activation,[2],"10.3% [at 17.1 µM, percent relative to cAMP agonist control]"
same,Potency,[3],inactive
same,"activity change, negative = inhibition",[4],16.8% [at 30.8 µM]
O=C1OC(c2ccccc2)(c2cc(Br)c(O)c(Br)c2)c2ccccc21 (stereo not drawn),Potency,[1],84.9 µM (active)
same,Potency,[5],inactive
same,Potency,[6],inactive
Cc1ccc(S(=O)(=O)N2[C@@H](c3ccc(C(C)(C)C)cc3)C(C(=O)O)=CC[C@H]2c2ccc(Cl)cc2)cc1,Potency,[1],33.8 µM (active)
same,Potency,[5],inactive
same,Potency,[6],inactive
N=C1SC(c2ccccc2)C(=O)N1c1ncc(Cc2ccccc2Cl)s1 (stereo not drawn),Potency,[1],inactive
same,Potency,[2],inactive
same,Potency,[3],inactive
same,Potency,[4],inactive
COc1cc(C)c(S(=O)(=O)N2CCCC2)cc1C(C)C,Potency,[1],inactive
same,Potency,[5],inactive
same,activation,[6],14.6% [at 30.8 µM]
O=C1CCC2CN3CCc4c([nH]c5ccccc45)C3CC2C1 (stereo not drawn),Potency,[1],inactive
same,activation,[2],"-5.59% [at 17.1 µM, percent relative to cAMP agonist control]"
same,Potency,[3],inactive
same,"activity change, negative = inhibition",[4],2.15% [at 30.8 µM]
Cc1cccc(NCc2cccc3ccccc23)n1,Potency,[1],inactive
same,activation,[2],"4.47% [at 17.1 µM, percent relative to cAMP agonist control]"
same,Potency,[3],inactive
same,"activity change, negative = inhibition",[4],-11.4% [at 30.8 µM]
COC(=O)c1c(C)c2c(C)cc3ccccn3c-2c1C(=O)OC,Potency,[1],inactive
same,activation,[2],"10.6% [at 17.1 µM, percent relative to cAMP agonist control]"
same,Potency,[3],inactive
same,"activity change, negative = inhibition",[4],9.53% [at 30.8 µM]
Cc1ccc(NC(=O)c2sc3nc(-c4cc5ccccc5oc4=O)[nH]c(=O)c3c2C)c(C)c1,Potency,[1],inactive
same,Potency,[2],inactive
same,Potency,[3],inactive
same,Potency,[4],inactive
CCc1ccc(NC(=O)/C(C#N)=C/c2cc3ccc(C)cc3nc2N2CCOCC2)cc1,Potency,[1],inactive
same,activation,[2],"0% [at 17.1 µM, percent relative to cAMP agonist control]"
same,Potency,[3],inactive
same,"activity change, negative = inhibition",[4],-18.1% [at 30.8 µM]
O=C1c2cccc3c(N4CCCCC4)ccc(c23)C(=O)N1c1ccccc1O,Potency,[1],inactive
same,activation,[2],"13.2% [at 17.1 µM, percent relative to cAMP agonist control]"
same,Potency,[3],inactive
same,"activity change, negative = inhibition",[4],-4.8% [at 30.8 µM]
O=C(CSc1nc2ccccc2o1)NCc1ccc2c(c1)OCO2,Potency,[1],inactive
same,Potency,[2],inactive
O=C1/C(=C/C=C/c2ccccc2)Oc2c1ccc(O)c2CN1CCN(CCO)CC1,Potency,[1],inactive
same,activation,[2],"17.5% [at 17.1 µM, percent relative to cAMP agonist control]"
same,Potency,[3],inactive
same,"activity change, negative = inhibition",[4],31.1% [at 30.8 µM]
Cn1c(=O)c(C#N)c(-c2ccc(F)cc2)c2cc(C(=O)c3cc(Cl)cc(Cl)c3O)cnc21,Potency,[1],inactive
same,Potency,[2],inactive
COc1ccc(OC)c(/C=C/c2nc3ccccc3nc2C)c1,Potency,[1],inactive
same,Potency,[2],79.3 µM (active)
same,Potency,[3],inactive
CCOC(=O)C1Oc2ccccc2C(c2ccc(C)cc2)=C1C(=O)OC (stereo not drawn),Potency,[1],inactive
same,Potency,[5],inactive
same,Potency,[6],inactive
